# Measured values: PMC5540273 (PLoS ONE, 2017)
# Tests used:
# Conditions in all cases: concentration: 1 μM, replicates: in singlicate; n = 1
# MAST1 = test system: MAST1
# MEK1 = test system: T1, MEK1
# T1 construct: gene MAP2K1
# MEK2 = test system: T2, MEK2
# T2 construct: gene MAP2K2
# MEK3 = test system: T3, MEK3
# T3 construct: gene MAP2K3
# MEK4 = test system: T4, MEK4
# T4 construct: gene MAP2K4
# MEK5 = test system: T5, MEK5
# T5 construct: gene MAP2K5
# MEK6 = test system: T6, MEK6
# T6 construct: gene MAP2K6
# MELK = test system: MELK
# MERTK = test system: MERTK
# MET = test system: MET
# MINK = test system: T7, MINK
# T7 construct: gene MINK1
# MKK7 = test system: MKK7
# MKNK1 = test system: MKNK1
# MKNK2 = test system: MKNK2
# MLCK = test system: T8, MLCK
# T8 construct: gene MYLK3
# MLK1 = test system: T9, MLK1
# T9 construct: gene MAP3K9
# MLK2 = test system: MLK2
# MLK3 = test system: MLK3
# MRCKA = test system: MRCKA
# MRCKB = test system: T10, MRCKB
# T10 construct: gene CDC42BPB
# 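Note: KINOMEscan kinase panel screen.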
SMILES,%Inh (MAST1) [%],%Inh (MEK1) [%],%Inh (MEK2) [%],%Inh (MEK3) [%],%Inh (MEK4) [%],%Inh (MEK5) [%],%Inh (MEK6) [%],%Inh (MELK) [%],%Inh (MERTK) [%],%Inh (MET) [%],%Inh (MINK) [%],%Inh (MKK7) [%],%Inh (MKNK1) [%],%Inh (MKNK2) [%],%Inh (MLCK) [%],%Inh (MLK1) [%],%Inh (MLK2) [%],%Inh (MLK3) [%],%Inh (MRCKA) [%],%Inh (MRCKB) [%]
Cc1ccc(NC(=O)Nc2ccccc2)cc1-c1ccc(C(=O)Nc2ccncc2)cc1 [GSK1398471],0,0,0,0,23,4,8,11,40,4,3,23,3,0,0,0,0,4,5,24
Cn1cnc2c(N)ncnc21 [SKF-97623],44,0,0,13,0,23,0,0,16,2,0,0,38,0,0,0,0,0,12,0
O=c1cc(N2CCOCC2)nc2n(Cc3cccc(Cl)c3Cl)c3ccccc3n12 [GSK2299009],0,0,0,0,34,75,0,89,41,0,5,28,10,8,16,0,32,36,24,14
Cc1nccc(-c2c(-c3ccc(F)cc3)ncn2CCCN2CCOCC2)n1.Cl [SB-282975],71,1,33,2,9,19,0,19,24,0,18,0,11,1,0,0,22,25,23,0
O=C1NC(=O)C(c2ccc(Cl)cc2)=C1Nc1cccc(Cl)c1 [SB-317651],23,0,13,27,0,4,3,16,2,0,0,0,14,56,0,0,0,1,0,0
COc1ccc(CSc2nnc(-c3ccc4ncsc4c3)o2)cc1C(F)(F)F,0,0,9,9,0,0,24,0,16,0,0,0,0,0,0,0,23,0,0,0
COc1ccc(CSc2nnc(-c3ccc4c(c3)CCO4)o2)cc1,7,0,0,0,0,1,0,0,0,0,0,0,0,0,0,0,15,0,0,0
Cc1cnc(N)c(/C=C/c2cncc(C(=O)NCCc3ccc(Cl)cc3Cl)c2)c1.Cl [GSK190937],5,0,0,0,34,41,0,2,29,0,4,0,0,2,6,0,0,0,5,2
CNC(=O)c1ccc(C)c(-n2c(C)cc(OCc3ccc(F)cc3F)c(Br)c2=O)c1,0,0,0,0,0,0,0,14,0,0,0,0,0,100,0,0,0,19,0,8
CC[C@@H]1CO[C@H](C(=O)Nc2ccccc2)CN1c1cc(-c2ccc3c(N)n[nH]c3c2)nc(NC)n1 [GSK2376236],0,5,13,0,0,0,0,56,3,0,0,0,6,0,0,0,0,14,14,0
